# Screen size: about 410,000 compounds; about 18,000 (4.4%) were called active. Another 7% or so got no clear call; they are omitted. Only a selection was taken, and actives are over-represented in it overall. Unmarked numbers belong to inactive results. Cut-off read from the data, not from the text of the source: active = activity change below about -60%; inconclusive = no clear call, values can overlap the other calls; inactive = above about -39%.
# Experiment: qHTS Assay for inhibitors of the human cytomegalovirus (HCMV)
# Settings: HFF cells, HCMV-luciferase reporter, 72 h; at 57.5 µM; hits give low values
# Outline: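 Screen run at 2 compound doses on HFFs infected with reporter HCMV, MOI 1 PFU/cell. Luciferase activity from cell lysates at 72 h post infection gave inhibition relative to buffer-only and Salinomycin wells.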
# % is set by controls: 0 for no effect and ±100 for the full control effect.
row,Structure (SMILES),"activity change, negative = inhibition"
1,Cc1cc(C)cc(NS(=O)(=O)c2ccc3[nH]cc(C(=O)N4CCCCC4)c(=O)c3c2)c1,1.5%
2,CCN(C(=O)c1cc([N+](=O)[O-])ccc1NCc1cccnc1)c1ccccc1,-61.2% (active)
3,COc1ccc(Cn2ccnc2SCC(=O)Nc2ccc3c(c2)OCO3)cc1,-2.47%
4,COc1cc(CNCCSc2nnnn2C)ccc1OCc1c(F)cccc1Cl,-60.3% (active)
5,COc1ccc(NC(=O)Cn2c(=O)n(CCC(C)C)c(=O)c3cccnc32)cc1Cl,-4.37%
6,COc1ccc(S(=O)(=O)NCc2ccc(C(=O)N(C)Cc3ccco3)cc2)cc1,-13.3%
7,Cc1cccc2c(=O)cc(CSc3ccccc3NC(=O)C(C)C)[nH]c12,45.6%
8,Cc1[nH]c2ccccc2c1/C=C(/C#N)C(=O)NC(C)C,-36.7%
9,CCc1ccc2oc(-c3ccc(NC(=O)c4cc5ccccc5o4)cc3)nc2c1,37.7%
10,Cc1ccc(C)c(N2CCN(C(=O)C3CCC(CNS(=O)(=O)c4cccs4)CC3)CC2)c1 (configuration not stated),-30%
11,CC1(C(=O)Nc2cccnc2)Cc2c(-c3ccccc3)ccnc2O1 (configuration not stated),-18.2%
12,CCOCCC(=O)Nc1ccc2c(c1)c(=O)n(C)n2-c1ccc2ccccc2c1,-74.6% (active)
13,CCOc1ccc(OCC)c(NS(=O)(=O)c2ccc3[nH]c(=O)ccc3c2)c1,17.6%
14,Cc1ccc(C)c(OCC(=O)Nc2sc3c(c2C#N)CCCC3)c1C,-17.4%
15,Cc1ccc(Nc2nc(CSc3nnc(-c4ccncc4)n3-c3ccccc3C)cs2)cc1,-86.5% (active)
16,CCN(C(=O)c1ccc(Br)cc1)c1ccccc1,7.23%
17,CCOc1ccc(C2C3=C(CCCC3=O)N(CC(=O)O)C3=C2C(=O)CCC3)cc1,-23.6%
18,COc1ccc(C(=O)N(Cc2ccccc2)c2ccc(C)cc2)cc1S(=O)(=O)N1CCOCC1,-15.2%
19,CCOc1cc(/C=N/NC(=O)c2cccc(S(=O)(=O)N3CCOCC3)c2)ccc1OCC(=O)N(C)C,-10.8%
20,Cc1nn(-c2ccc(N3CCCCC3)nn2)c(C)c1CCC(=O)NCc1ccc(F)cc1,-11.9%
21,CC(Oc1ccc2ccccc2c1)C(=O)NNC(=S)NC(=O)c1ccco1 (configuration not stated),-3.96%
22,O=C(CSc1oc(-c2ccc(F)cc2)nc1S(=O)(=O)c1ccc(Br)cc1)NC1CCCCC1,5.22%

row,Structure (SMILES),"activity change, negative = inhibition"
1,CC(=O)Nc1c2c(nn1-c1ccc(C)cc1C)CS(=O)C2 (configuration not stated),0%
2,Cn1cc([N+](=O)[O-])c(C(=O)Nc2ccc3c(c2)OCCO3)n1,-91% (active)
3,O=C(Nc1ccc(S(=O)(=O)N2CCC(c3nc4ccccc4s3)CC2)cc1)c1ccccc1F,-12.7%
4,CCOc1cc(C(=O)Nc2nnc3n2CCS3)cc(OCC)c1OCC,-4.78%
5,COCCn1c(C)cc(C2=NNC(=Nc3ccc(F)cc3)SC2)c1C,-107% (active)
6,O=[N+]([O-])c1ccccc1-c1cc(-c2ccccc2[N+](=O)[O-])on1,24.9%
7,Cn1nnnc1SCCNCc1ccc(Cl)c(Cl)c1,6.59%
8,NCCCCCC(=O)N/N=C/c1ccc2nccnc2c1,-14.8%
9,COc1cccc(CNC(=O)Cn2c(=O)c3cccn3c3ccc(F)cc32)c1OC,44.7%
10,CCCCNC(=O)c1cc(-c2ccc(Cl)c(Cl)c2)on1,27.6%
11,COC(=O)c1ccc(CSc2nnc(N)s2)o1,-25.6%
12,CN(C)CCNC(=O)c1cccc(-c2cnc3c(NC=O)cc(-c4cccc(C(F)(F)F)c4)cn23)c1,-61.3% (active)
13,COc1cccc2c1cc1c(=O)n(CC(=O)N3CCN(c4cccc(Cl)c4)CC3)nc(C)n12,50.4%
14,CCc1ccc(CCC(=O)Nc2ccc(S(N)(=O)=O)cc2)o1,-16.8%
15,C/C(CC(C)C)=N\Oc1nc(C)cc(C)n1,-62.7% (active)
16,S=C(NCc1ccc(Cl)cc1)NC12CC3CC(CC(C3)C1)C2,-100% (active)
17,Cn1c(=O)c2c(nc(N3CCCCCC3)n2CC(O)COc2ccc(Cl)cc2)n(C)c1=O (configuration not stated),16.7%
18,O=[N+]([O-])c1ccc(C(S(=O)(=O)Cc2ccccc2)S(=O)(=O)Cc2ccccc2)cc1,-20.9%
19,C/C(=N\NC(=O)Cc1ccc(Cl)cc1)c1ccccn1,-98.9% (active)
20,CN(CC(=O)NCCN1CCOCC1)S(=O)(=O)c1ccc(F)cc1,-13.5%
21,COc1ccc(NC(=O)c2ccco2)cc1NC(=O)COc1ccc(C)c(C)c1,23.1%
22,CN1C(=O)c2ccccc2Sc2ccc(NC(=O)Cc3ccc(Cl)cc3)cc21,-23.7%

row,Structure (SMILES),"activity change, negative = inhibition"
1,Cc1ccc(Cn2cc(CCC(=O)NCc3ccc(OC(C)C)cc3)c3ccccc32)cc1,4.19%
2,COc1ccc(OC)c(CNC(=O)CN2C(=O)CCn3nc(-c4cn(C)c5ccccc45)cc32)c1,3.11%
3,COc1ccc(CCn2c(O)c(C=NCCCn3ccnc3)c(=O)[nH]c2=O)cc1OC,-107% (active)
4,COCCNc1nc(-n2nc(C)cc2C)nc2sc3c(c12)CCCC3,-6.15%
5,CCCC(=O)N1CCN(c2nc3c(OC)ccc(C)c3s2)CC1,0.538%
6,COc1ccc(-c2nc3ccccc3c(=O)n2CCc2ccc(O)cc2)cc1,-62% (active)
7,COc1cc(C2c3cc4c(cc3C(O)C3COC(=O)C23)OCO4)cc(OC)c1OC (configuration not stated),-89.9% (active)
8,C[C@@H]1CC2=C(C(=O)OC(C)(C)O2)[C@@H](C2CC2)O1,7.2%
9,CCOC(=O)c1[nH]c(C)c(CCC(=O)NCc2ccccc2C)c1C,-16.4%
10,CCCCOc1ccc(N(CC(=O)NCC2CCCO2)C(=O)CCC(=O)Nc2cc(C)ccn2)cc1 (configuration not stated),36.3%
11,CCc1ccc2oc(-c3ccc(C)c(NC(=O)/C=C/c4ccco4)c3)nc2c1,34.4%
12,CCCn1c2ccccc2c2cnn(CC(=O)N(CC)c3cc(C)ccc3C)c(=O)c21,-37.8%
13,Cc1nc2nc(C)c(NS(=O)(=O)c3ccc(C(C)(C)C)cc3)c(=O)n2[nH]1,2.48%
14,COc1ccc(S(=O)(=O)N2CCN(c3ncnc4c(-c5ccccc5)nsc34)CC2)cc1,3.62%
15,COc1ccc(C(C#N)=C2C=CC(=NO)c3ccccc32)cc1,-90.8% (active)
16,CN1CCN(/N=C/c2c[nH]c3ccccc23)CC1,41%
17,CC(C)Oc1ccccc1C(=O)NC(CO)C(=O)O (configuration not stated),0.22%
18,CCCn1c(NCc2ccc(N(CC)CC)cc2)nc2ccccc21,-5.55%
19,Nc1nc(SCC(=O)NCCN2CCOCC2)nc2sc3c(c12)CCC3,5.31%
20,COc1ccc(C2CC(=O)Nc3c2c(=O)nc2c(C)cccn32)cc1OC (configuration not stated),3.37%
21,Cc1ccc(O)c(NC(=S)NC(=O)COc2ccc(Br)cc2)c1,-97.8% (active)
22,COc1ccc(C(=O)N2CCCCC2C(=O)Nc2ccc(-n3nc(C)cc3C)cc2)o1 (configuration not stated),7.64%

row,Structure (SMILES),"activity change, negative = inhibition"
1,CC(=O)c1c(C)n(S(=O)(=O)c2ccc(Cl)cc2)c2ccc(NS(=O)(=O)c3ccc(Cl)cc3)cc12,1.89%
2,Cc1ccc(S(=O)(=O)N2C[C@H]3n4c(=O)ccc(=O)n4C[C@H](OC(=O)NC4CCCC4)[C@@]3(O)C2)cc1,-24.9%
3,COc1cccc(-n2cc(C(=O)NCc3cccc(Cl)c3)c3ccccc3c2=O)c1,-23.6%
4,CCOC(=O)C1CCCN(CC(=O)Nc2cc(C)c3c(=O)oc4ccccc4c3n2)C1 (configuration not stated),17.3%
5,O=C(CN1C(=O)COc2ccc(S(=O)(=O)N3CCCCCC3)cc21)N1CCN(c2cccc(C(F)(F)F)c2)CC1,-23.3%
6,Cc1nc(NC(=O)CN(C)S(=O)(=O)c2ccc(Cl)cc2)sc1C,12.3%
7,COc1cccc(OC)c1C(=O)OCC(=O)/C(C#N)=C(\C)N,-27.5%
8,Cc1ccc(C(=O)N/C(=C\c2cn(S(=O)(=O)N(C)C)c3ccccc23)C(=O)N2CCCC2)cc1,-95.9% (active)
9,COc1ccc(CNC(=O)c2ccc3c(c2)nc2n3CCOC2)c(OC)c1,2.67%
10,O=c1[nH]c(-c2ccccc2)cn1C1CCN(Cc2ccc(-c3nc4ccc(F)cc4nc3-c3ccccc3)cc2)CC1,54.8%
11,COc1ccccc1-c1noc(-c2ccc(NCc3ccccc3)c([N+](=O)[O-])c2)n1,0.104%
12,c1ccc2c(-c3nn4nnnc4c4ccccc34)cccc2c1,49.8%
13,COc1cc2c(=O)c(S(=O)(=O)c3ccc(C(C)C)cc3)cn(Cc3ccccc3C)c2cc1OC,23.6%
14,COc1ccc(CNc2nc(-c3ccc(Cl)cc3)nn2C(=O)c2ccccc2)cc1,1.03%
15,COc1ccc(C2c3ccc(O)cc3Oc3ncn(CCCO)c(=N)c32)cc1OC (configuration not stated),0%
16,COc1ccccc1C1CCN(C(=S)Nc2ccc(Br)cc2)CC1,2.47%
17,CCC(C)c1ccccc1NC(=O)CN(C)CC(=O)Nc1ccccc1SC (configuration not stated),-37.9%
18,Cn1c(CN2CCOCC2)nc2cc(NC(=O)c3ccc(Cl)cc3)ccc21,-84.5% (active)
19,O=C(NCCCCc1ccccc1)C1CC(c2ccc([N+](=O)[O-])cc2)=NO1 (configuration not stated),1.01%
20,Cc1ccc2c(O)c(Cc3ccccc3)c(=O)[nH]c2n1,22%
21,COc1ccc(CNC(=O)c2cc3c(=O)[nH]c4ccc(C)cc4c3s2)c(OC)c1,-17.4%

# Source: PubChem BioAssay AID1259415 (National Center for Advancing Translational Sciences (NCATS), 2018)
